Inconclusive results are not listed. Activity calls are given as the source filed them. Unless noted, the call rests on the fitted dose curve; in most records, active means well fitted curve in the direction sought with a large enough effect; inconclusive means small, poorly fitted or top-dose-only effect, or another doubt; inactive means no such curve, though single readings can be large; an effect the other way counts as inactive or inconclusive.
Columns and labels:
[1] = molecular target: Endonuclease 4 (Escherichia coli (strain K12)) (UniProt P0A6C1); assay: Counterscreen for APE1 Inhibitors: qHTS Validation Assay for Inhibitors of Endonuclease IV (AID 1708)
Summary of the method: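 Enzyme (2 nM) + compound, 15 min RT; add 50 nM TAMRA/BHQ-2 THF-site dsDNA; kinetic read ex525/em598, 3 reads/60 s; activity = read 3 − read 1. Buffer Tris pH 7.5, 50 mM NaCl, 2 mM MgCl2, DTT, Tween-20.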

[2] = qHTS for differential inhibitors of proliferation of Plasmodium falciparum line 7G8 (AID 1815);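 further: parasite growth measured after three days of incubation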; further: potency means the concentration at half of the fitted maximal effect
[3] = qHTS for differential inhibitors of proliferation of Plasmodium falciparum line GB4 (AID 1816); details: Potency: Plasmodium falciparum GB4 proliferation inhibition;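 further: parasite growth measured after 72 h incubation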; further: potency means the concentration at half of the fitted maximal effect
[4] = qHTS for differential inhibitors of proliferation of Plasmodium falciparum line 3D7 (AID 1876); further: potency means the concentration at half of the fitted maximal effect
[5] = qHTS for differential inhibitors of proliferation of Plasmodium falciparum line D10 (AID 1877);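 further: parasites grown with compound for 72 h before DNA staining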; further: potency means the concentration at half of the fitted maximal effect
[6] = qHTS for differential inhibitors of proliferation of Plasmodium falciparum line W2 (AID 1883); details: Potency: Plasmodium falciparum W2 proliferation inhibition;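 further: parasites grown with compound for 72 h before lysis and staining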; further: potency means the concentration at half of the fitted maximal effect
[7] = qHTS for differential inhibitors of proliferation of Plasmodium falciparum line HB3 (AID 1886); details: Potency: Plasmodium falciparum HB3 proliferation inhibition;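 further: parasites grown with compound for 72 h before SYBR Green readout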; further: potency means the concentration at half of the fitted maximal effect
[8] = molecular target: Ferritin light chain (Equus caballus) (UniProt P02791); assay: qHTS Validation Assay for Identification of Novel General Anesthetics (AID 2323); further: potency means the concentration at half of the fitted maximal effect
Summary of the method: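 Competitive displacement of profluorescent 1-aminoanthracene (1-AMA, 50% saturated solution in PBS) from 10 uM horse-spleen apoferritin. Compounds incubated 10 min at room temperature; fluorescence read at 380 nm excitation/535 nm emission, normalized to free 1-AMA and complex, fitted with four-parameter Hill equation.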

[9] = molecular target: ATP-dependent DNA helicase Q1 (Homo sapiens) (UniProt P46063); assay: qHTS Validation Assay for Inhibitors of RecQ-Like Dna Helicase 1 (RECQ1) (AID 2353); further: potency means the concentration at half of the fitted maximal effect
Summary of the method: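 RECQ1T1 50 nM; forked duplex (20 bp + 30-nt ss tails) 200 nM, ATP 2 mM final; pH 8.0, 2 mM MgCl2, 2.5 ug/ml poly(dI-dC); 15 min compound preincubation; discontinuous kinetic read over 2 h at RT.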

[10] = Cytometric Cell-Based qHTS for Inhibitors of the mTORC1 Signaling Pathway in MEF (Tsc2-/-, p53-/-) Cells (AID 2660); further: potency means the concentration at half of the fitted maximal effect
Summary of the method: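 Tsc2-/-, p53-/- MEFs (empty vector) exposed to compound 24 h at 37 C, fixed, stained with Alexa-488 anti-phospho-rpS6 Ser235/236 and propidium iodide. Acumen laser scanning; phospho-S6/PI ratio thresholded against 7.5 nM rapamycin, reported as % positive cells.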

[11] = High Content Imaging Cell-Based qHTS for Inhibitors of the mTORC1 Signaling Pathway in MEF (Tsc2-/-, p53-/-) Cells (AID 2666);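 further: percent of cells scored positive for phospho-rpS6 Ser235/236 immunostaining by imaging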; further: potency means the concentration at half of the fitted maximal effect
Summary of the method: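 Inhibition of rpS6 phosphorylation is measured by immunofluorescence imaging in empty-vector Tsc2-/-, p53-/- mouse embryonic fibroblasts after 24 hrs compound exposure at 37 degree Celsius. Results are reported as % positive cells per well.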

[12] = High Content Imaging Cell-Based qHTS for Inhibitors of the mTORC1 Signaling Pathway in MEF Cells (AID 2667); further: potency means the concentration at half of the fitted maximal effect
Summary of the method: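 Fixed-cell imaging of phospho-S6 (Ser235/236, Alexa-488) after 24 hrs of compound treatment at 37 degree Celsius. Signal was normalized to Hoechst, and thresholds from the highest and lowest wells split cells into % active versus % non-active.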

[13] = molecular target: Ubiquitin carboxyl-terminal hydrolase 2 (Homo sapiens) (UniProt O75604); assay: qHTS Validation Assay for Inhibitors of Ubiquitin-specific Protease USP2a Using CHOP2 as the Reporter (AID 463106)
Summary of the method: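 Inhibition is expressed relative to NEM as the full-inhibition control, with concentration-response curves classed by fit quality, magnitude and activity. Enzyme (USP2 core, 10nM) meets 25nM Ub-CHOP2 after compound preincubation; readings are taken at 60min.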

[14] = qHTS for differential inhibitors of proliferation of Plasmodium falciparum line Dd2 (AID 1882); details: Potency: Plasmodium falciparum Dd2 proliferation inhibition; further: nearly all actives have a fitted effect of over 65% in size; further: potency means the concentration at half of the fitted maximal effect
Summary of the method: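 SYBR Green DNA fluorescence (ex 485, em 535 nm) after overnight lysis quantifies parasite growth; compound exposure lasted 72 h at 37 C on infected red cells at 2.5% hematocrit, 0.3% parasitemia (final). Artemisinin 0.29 uM and vehicle wells define normalization.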

[15] = Cytometry Cell-Based qHTS for Inhibitors of the mTORC1 Signaling Pathway in MEF cells (AID 2668); further: potency means the concentration at half of the fitted maximal effect
Summary of the method: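 WT MEFs (Tsc2-/-, p53-/- stably re-expressing WT Tsc2) in DMEM + 10% FBS received compounds 24 hrs after plating, for 24 hrs at 37 degree Celsius. Fixed cells stained with Alexa-488 anti-phospho-rpS6 Ser235/236 and propidium iodide; laser-scanning cytometry read-out.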

[16] = Validation screen for small molecules that induce DNA re-replication in MCF 10A normal breast cells (AID 463097); further: nearly all actives have a fitted effect of over 60% in size
Summary of the method: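 Readout: Hoechst nuclear fluorescence intensity, 405 ex / 500-530 em, by scanning plate imager; re-replication scored as increase in nuclei with elevated DNA content. Cells exposed to compound 48 hr, 37 C, 5% CO2 beforehand.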

[17] = molecular target: RecQ-like DNA helicase BLM (Homo sapiens) (UniProt P54132); assay: qHTS Validation Assay for Inhibitors of Bloom's syndrome helicase (BLM) (AID 2364); further: potency means the concentration at half of the fitted maximal effect
Summary of the method: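 BLM 50 nM in 25 mM Tris-HCl pH 8.0, 5 mM NaCl, 2 mM MgCl2, 1 mM DTT, 0.01% Tween-20, 2.5 ug/ml poly(dI-dC); 15 min cpd preinc, RT. Start: 200 nM forked DNA + 2 mM ATP (final). TAMRA read, 2 reads 2 h apart.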

[18] = qHTS Assay for Identification of Small Molecule Inducers of Hypoxia Response (AID 2120; active means well fitted curve in the direction sought with a large enough effect in the signal ratio, with a control signal flat, not every such curve was filed as active; the % refers to the signal ratio)
Summary of the method: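 Reporter induction read as the CCF4 blue/green (460nm/530nm) emission ratio after 2.5 h dye loading at room temperature. ME-180 HRE-beta-lactamase cells received titrated compounds for 17 h at 37 degrees Celsius; AC50 values derived.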

[19] = qHTS Assay for Modulators of Human Peripheral Myelin Protein 22 (PMP22) Expression/Activity (AID 1967; active means well fitted curve in the direction sought with a large enough effect in the signal ratio; the % refers to the signal ratio)
Summary of the method: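 MSC80 mouse Schwann cells stably carrying Pmp22 promoter–green click beetle luciferase plus EF-alpha–red luciferase control were dosed for 24h at 37 °C. Dual-colour luminescence was filter-overlap corrected; %Activity came from green/red ratio versus untreated cells.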

Measured: Potency

ATP-dependent DNA helicase Q1 (Homo sapiens), sequence (P46063 whole entry, looked up): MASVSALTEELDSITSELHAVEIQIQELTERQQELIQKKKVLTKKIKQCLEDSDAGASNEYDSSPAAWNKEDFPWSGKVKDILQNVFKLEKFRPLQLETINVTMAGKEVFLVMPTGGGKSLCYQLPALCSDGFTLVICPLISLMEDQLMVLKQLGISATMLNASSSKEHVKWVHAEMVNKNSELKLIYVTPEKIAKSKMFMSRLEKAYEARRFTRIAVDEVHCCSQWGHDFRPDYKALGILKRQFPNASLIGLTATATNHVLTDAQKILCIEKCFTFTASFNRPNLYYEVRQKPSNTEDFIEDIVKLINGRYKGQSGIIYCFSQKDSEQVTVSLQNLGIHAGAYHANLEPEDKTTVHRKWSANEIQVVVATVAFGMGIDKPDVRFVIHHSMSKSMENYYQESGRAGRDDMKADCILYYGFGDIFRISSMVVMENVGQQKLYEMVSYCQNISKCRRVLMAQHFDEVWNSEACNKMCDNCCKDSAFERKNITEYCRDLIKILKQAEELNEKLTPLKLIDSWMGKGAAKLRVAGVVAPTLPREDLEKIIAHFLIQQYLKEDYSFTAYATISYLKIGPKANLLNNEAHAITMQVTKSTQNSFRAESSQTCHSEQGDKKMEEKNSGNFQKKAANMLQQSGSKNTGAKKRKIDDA
Ubiquitin carboxyl-terminal hydrolase 2 (Homo sapiens), sequence (O75604 whole entry, looked up): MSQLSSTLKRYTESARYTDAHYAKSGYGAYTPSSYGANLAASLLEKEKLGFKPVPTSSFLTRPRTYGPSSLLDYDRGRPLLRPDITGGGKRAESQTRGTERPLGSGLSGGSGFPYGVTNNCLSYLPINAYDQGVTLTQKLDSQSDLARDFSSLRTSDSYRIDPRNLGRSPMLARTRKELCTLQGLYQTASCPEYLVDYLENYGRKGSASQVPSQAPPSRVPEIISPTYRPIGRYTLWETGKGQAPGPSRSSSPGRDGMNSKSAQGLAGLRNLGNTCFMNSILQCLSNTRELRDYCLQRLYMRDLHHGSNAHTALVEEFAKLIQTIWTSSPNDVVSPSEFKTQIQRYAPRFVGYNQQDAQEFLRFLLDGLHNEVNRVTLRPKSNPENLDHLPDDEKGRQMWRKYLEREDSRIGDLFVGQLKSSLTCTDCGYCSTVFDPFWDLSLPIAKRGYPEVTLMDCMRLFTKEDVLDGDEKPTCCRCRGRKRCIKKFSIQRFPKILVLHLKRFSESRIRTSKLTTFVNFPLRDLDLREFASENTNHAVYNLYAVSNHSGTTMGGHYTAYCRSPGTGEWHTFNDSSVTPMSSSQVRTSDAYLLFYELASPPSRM
RecQ-like DNA helicase BLM (Homo sapiens), sequence (P54132 whole entry, looked up): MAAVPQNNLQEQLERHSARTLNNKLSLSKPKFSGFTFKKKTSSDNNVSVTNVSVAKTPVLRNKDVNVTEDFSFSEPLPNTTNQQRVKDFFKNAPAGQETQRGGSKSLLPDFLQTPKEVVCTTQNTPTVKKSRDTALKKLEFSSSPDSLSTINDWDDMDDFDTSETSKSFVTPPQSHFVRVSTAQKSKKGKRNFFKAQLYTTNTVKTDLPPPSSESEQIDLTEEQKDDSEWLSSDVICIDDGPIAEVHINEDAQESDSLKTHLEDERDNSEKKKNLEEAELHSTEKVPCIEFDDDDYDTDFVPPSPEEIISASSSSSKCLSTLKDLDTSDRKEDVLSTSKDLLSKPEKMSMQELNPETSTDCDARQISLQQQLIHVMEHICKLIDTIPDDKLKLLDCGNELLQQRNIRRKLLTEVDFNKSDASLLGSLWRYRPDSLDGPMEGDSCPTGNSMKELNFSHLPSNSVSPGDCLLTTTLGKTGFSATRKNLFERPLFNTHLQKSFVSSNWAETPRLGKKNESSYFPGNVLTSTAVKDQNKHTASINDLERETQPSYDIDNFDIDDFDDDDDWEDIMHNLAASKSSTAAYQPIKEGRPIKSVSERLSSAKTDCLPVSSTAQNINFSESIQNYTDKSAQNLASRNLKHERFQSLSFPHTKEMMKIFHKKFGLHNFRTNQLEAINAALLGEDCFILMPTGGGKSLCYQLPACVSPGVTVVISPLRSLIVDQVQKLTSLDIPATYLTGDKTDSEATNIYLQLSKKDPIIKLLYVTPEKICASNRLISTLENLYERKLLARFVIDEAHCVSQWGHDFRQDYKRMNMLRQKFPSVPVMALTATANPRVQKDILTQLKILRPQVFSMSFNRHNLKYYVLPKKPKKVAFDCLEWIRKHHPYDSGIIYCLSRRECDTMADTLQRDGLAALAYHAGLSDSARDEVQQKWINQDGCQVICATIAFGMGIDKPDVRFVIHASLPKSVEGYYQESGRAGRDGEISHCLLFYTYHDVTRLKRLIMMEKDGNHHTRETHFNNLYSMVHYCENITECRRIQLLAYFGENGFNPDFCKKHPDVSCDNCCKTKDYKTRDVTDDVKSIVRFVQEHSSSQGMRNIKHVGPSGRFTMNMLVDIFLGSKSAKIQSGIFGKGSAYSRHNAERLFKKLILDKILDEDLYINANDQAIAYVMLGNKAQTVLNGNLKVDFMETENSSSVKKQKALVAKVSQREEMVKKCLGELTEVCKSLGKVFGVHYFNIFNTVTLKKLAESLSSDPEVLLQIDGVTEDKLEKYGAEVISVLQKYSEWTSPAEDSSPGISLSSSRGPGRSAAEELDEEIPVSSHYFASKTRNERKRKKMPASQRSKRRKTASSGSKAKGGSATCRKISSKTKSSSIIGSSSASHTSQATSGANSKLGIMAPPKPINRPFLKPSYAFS

C[C@H](Cc1ccc(O)c(O)c1)[C@@H](C)Cc1ccc(O)c(O)c1
active: [2] 3.98 µM | [3] 5.01 µM | [4] 12.6 µM | [5] 12.6 µM | [6] 10 µM | [7] 14.1 µM | [8] 12.6 µM | [9] 11.2 µM
inactive: [1] | [10] | [11] | [12] | [13]

Cc1cccc(C#Cc2ccccc2)n1
active: [6] 12.6 µM
inactive: [1] | [5] | [14] | [9] | [10] | [11] | [12] | [15] | [16] | [13]

O=c1ccc2ccc(O)c(O)c2o1
active: [2] 10 µM | [3] 15.8 µM | [6] 15.8 µM | [7] 12.6 µM
not listed: [4] | [5] | [14] | [18] | [19]
inactive: all other assays above

O=c1cc(N2CCOCC2)oc2c(-c3ccccc3)cccc12
active: [10] 3.69 µM | [11] 9.27 µM | [12] 0.414 µM | [15] 4.65 µM
inactive: [1] | [4] | [5] | [14] | [7] | [8] | [9] | [13]

Cc1cc(O)c2c(c1)C(=O)c1cc(O)cc(O)c1C2=O
inactive: [1] | [5] | [14] | [18] | [9] | [10] | [11] | [12] | [15] | [13]

COc1ccc2cc([C@H](C)C(=O)O)ccc2c1
not listed: [11] | [18] | [19]
inactive: all other assays above

CNC[C@H](O)c1ccc(O)c(O)c1
inactive: [1] | [8] | [9] | [10] | [11] | [16] | [13]
active: [6] 14.1 µM | [12] 26.1 µM

O=C(CCc1ccc(O)cc1)c1c(O)cc(O)cc1O
active: [3] 11.2 µM | [6] 14.1 µM
not listed: [2] | [4] | [7] | [14] | [18] | [19]
inactive: all other assays above

C[C@@H](N)C1CCC(C(=O)Nc2ccncc2)CC1 (stereo not given in full)
not listed: [6] | [18]
inactive: all other assays above

O=C(c1ccccc1)c1ccc2n1CCC2C(=O)O (stereo not given)
not listed: [17] | [18] | [19]
inactive: all other assays above

NCCCCNCCCN
not listed: [10] | [11] | [18] | [19]
inactive: all other assays above

O=C1NC(=O)C(c2ccccc2[N+](=O)[O-])=C1Nc1ccc(O)c(Cl)c1
active: [6] 17.8 µM
inactive: [1] | [5] | [14] | [8] | [9] | [10] | [11] | [12] | [15] | [13]

Nc1nc(OCc2ccccc2)c2[nH]cnc2n1
not listed: [6] | [17] | [18] | [19]
inactive: all other assays above

O=c1c(O)c(-c2cc(O)c(O)c(O)c2)oc2cc(O)cc(O)c12
inactive: [1] | [8] | [10] | [11] | [16]
active: [4] 10 µM | [14] 4.47 µM | [6] 14.1 µM | [9] 0.891 µM | [17] 14.1 µM

O=C(O)c1cccnc1Nc1cccc(C(F)(F)F)c1
not listed: [16] | [18] | [19]
inactive: all other assays above

CN(C)CCCC1(c2ccc(F)cc2)OCc2cc(C#N)ccc21 (stereo not given)
active: [4] 10 µM | [6] 2.24 µM
inactive: [1] | [9] | [10] | [11] | [12] | [15] | [16] | [13]

O=C1c2c(O)cc(O)cc2OC(c2ccc(O)c(O)c2)C1O (stereo not given)
active: [3] 15.8 µM | [4] 14.1 µM | [6] 12.6 µM | [7] 15.8 µM
inactive: [1] | [14] | [9] | [10] | [11] | [12] | [15] | [13]
